# Reference: PubChem BioAssay (NCI)
# About 83,000 compounds went through this panel and 20% of them were active in at least one assay; those are over-represented in the sample as a whole.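 Single-dose data. Exposure time 48 hours. Values below 10 considered active.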 A number with no mark means an inactive call. Activity calls are given as the source filed them.
# System: OVCAR-3 ovarian
# Assay: NCI-60 one-dose screen, 48 h (100 = growth as untreated, 0 = no growth, -100 = all killed)
# Settings: 10 µM unless noted
# Procedure: Growth inhibition of the OVCAR-3 human tumor cell line is measured as a screen for anti-cancer activity. Cells are grown in 96 well plates and exposed to the test compound for 48 hours. Compounds are tested at a single concentration, which is 10^-5 M for most compounds. The reported endpoint is percent growth (GI% or GIPRCNT), where numbers from 0 - 100% represent growth inhibition, and numbers from -100% - 0 represent cell death. For example, a value of 40 represents 60% growth inhibition. A value of 0 means no net growth occurred over the course of the experiment. A value of -40 indicates 40% of cells at the beginning of the experiment died by the end of the experiment. A value of -100 means all cells are dead at the end of the experiment.
# NCI-60 Human Tumor Cell Lines Screen was performed using the standard one-dose NCI protocol, which is described in more detail at https://dtp.cancer.gov/discovery_development/nci-60/default.htm.
# Compounds with GIPRCNT values below 10 were considered active. Activity score was based on GIPRCNT using the following formula: […]
# Score is 0 for GIPRCNT values of 100 or above, 50 for GIPRCNT values of 0, and 100 for GIPRCNT values of -100.
row,SMILES,growth
1,C=C1[C@@H](C)[C@H]2[C@H](Cc3ccccc3)NC(=O)[C@]23[C@@H](O)/C=C/[C@@](C)(O)C(=O)[C@@H](C)C/C=C/[C@H]3[C@@H]1O,46.2%
2,O=[N+]([O-])CC(O)C(Cl)(Cl)Cl (stereo not given),116%
3,CC(C)(C)N1CC1C#N (stereo not given),101%
4,OCCCCCNC1CCCCC1,125%
5,c1cnc2[nH]cc(-c3csc(-c4cn(CCCCN5CCCCC5)c5ccccc45)n3)c2c1,90.5%
6,COP(=S)(N1CC1)N1CC1,113%
7,CC12CC=CCC1CCC1C2CCC2(C)C(c3ccc(=O)oc3)CCC12O (stereo not given),-76.8% (active)
8,CC(=O)O[C@H](C[C@H](C(C)C)N(C)C(=O)[C@@H](NC(=O)[C@H]1CCCCN1C)C(C)C)c1nc(C(=O)N[C@@H](Cc2ccccc2)C[C@H](C)C(=O)O)c(C(C)C)s1,-28.1% (active)
9,O=C(Nc1ccc(Cl)cc1)Nc1nccs1,-26.6% (active)
10,Cn1cc(-c2csc(-c3cn(CCCCN4CCCCC4)c4ccc(F)cc34)n2)c2cccnc21,87.7%
11,O=NN1CCCc2cccc(O)c21,49.6%
12,COC(=O)[C@@H](C)C[C@H](Cc1ccc(F)cc1)NC(=O)c1csc([C@@H](C[C@H](C(C)C)N(C)C(=O)[C@@H](NC(=O)[C@H]2CCCCN2C)C(C)C)OC(C)=O)n1,-27.4% (active)
13,Cc1c2cc(Cl)c3ccccc3c2c[n+]2ccccc12,4.55% (active)
14,CC(=O)O[C@H]1C(=O)[C@@]2(C)[C@H]([C@H](OC(=O)c3ccccc3)[C@]3(O)C[C@H](OC(=O)[C@H](OC(=O)OCC4COC(C)(C)O4)[C@@H](NC(=O)c4ccccc4)c4ccccc4)C(C)=C1C3(C)C)[C@]1(OC(C)=O)CO[C@@H]1C[C@@H]2O (stereo not given in full),15%
15,COc1ccc2c(c1)c(-c1nc(-c3cn(C)c4ncccc34)cs1)cn2CCCCN1CCCCC1,-78.4% (active)
16,ClCCN(CCCl)c1ccc(-n2cnc3c(Cl)ncnc32)cc1,-35.4% (active)
17,COc1ccc(Nc2ccc([N+](=O)[O-])cc2[N+](=O)[O-])cc1CN(CCCl)CCCl,20%
18,CCOP(=O)(Nc1ccc2c(c1)/C(=N/NC(N)=S)c1ccccc1-2)OCC,105%
19,Nc1nnnc2nc[nH]c12,27.6%
20,CCCCCCCCCCCCNC(c1ccccc1)C(O)c1ccccc1 (stereo not given),83.8%

row,SMILES,growth
1,CC[S][Hg][Cl],109%
2,CC(CO)NC1CCCCC1 (stereo not given),115%
3,O=C(CCl)c1ccc([N+](=O)[O-])o1,-100% (active)
4,c1ccc(COc2ccc3[nH]cc(CCN(Cc4ccccc4)Cc4ccccc4)c3c2)cc1,96.7%
5,[Cl][Hg][c]1cc[c]([Hg][Cl])o1,-1.69% (active)
6,CN(C)C(=O)Oc1ccccc1-c1ccccc1,108%
7,Nc1ccc(Cl)cc1,112%
8,CN(C)C1C(=O)C(C(N)=O)=C(O)C2(O)C(=O)C3=C(O)c4c(O)cccc4C(C)(O)C3CC12.[Cl][Sb]([Cl])[Cl] (stereo not given),38%
9,COC(=O)[C@H](Cc1ccccc1)NC(=O)c1csc([C@@H](C[C@H](C(C)C)N(C)C(=O)[C@@H](NC(=O)[C@H]2CCCCN2C)C2CC2)OC(C)=O)n1,-21.4% (active)
10,N#CC1(c2ccccc2)CCN(Cc2ccccc2)CC1,101%
11,C/C1=C/C(=O)O[C@@H]2C[C@@H](CC[C@H](C)/C=C\C=C\CC1)O[C@@](O)([C@@H]1CSC(=O)N1CO)C2,-7.34% (active)
12,COC(=O)[C@@H](C)C[C@H](Cc1ccccc1)NC(=O)c1csc([C@@H](C[C@H](C(C)C)N(C)C(=O)[C@@H](NC(=O)[C@H]2CCCN2C)C2CC2)OC(C)=O)n1,-34.5% (active)
13,Nc1c(F)cc(-c2nc3cc(F)ccc3[se]2)cc1Br,40.8%
14,CC(C)(NC(=O)O[C@@H]1CN2CCC1CC2)c1csc(-c2ccc(F)cc2)n1,109%
15,CC1(C)[C@H](O)[C@H](F)C[C@@]2(C)Oc3ccc(C(=O)Nc4ccc5c(c4)NC(=O)C54CCN(CCCCC#N)CC4)cc3C[C@H]12,61.3%
16,CC[C@H](C)[C@@H]([C@@H](CC(=O)N1CCC[C@H]1[C@H](OC)[C@@H](C)C(=O)N[C@H](C)[C@@H](O)c1ccccc1)OC)N(C)C(=O)[C@@H](NC(=O)[C@@H](NC)C(C)C)C(C)C,-13.9% (active)
17,Cc1ccc(C(=O)NCCCOc2ccc(N)cc2Cl)cc1S(=O)(=O)F,98.8%
18,Cc1ccc(S(=O)(=O)F)cc1C(=O)O,109%
19,CC(=O)Nc1nc2c(s1)CC[C@@]1(C)C2=CC[C@H]2[C@@H]3CC[C@H](O)[C@@]3(C)CC[C@@H]21,13.7%
20,CN1CCCCC1C(C)(O)c1ccccc1 (stereo not given),111%
